Bioassay records from PubChem BioAssay.
BAZ2B block – inhibitors of human BAZ2B bromodomain; Q9UIF8; AlphaScreen BAZ2B-H3K14Ac peptide displacement; Potency, µM (doses to about 114 µM), without a hit: at the top dose activity change, negative = inhibition, actives largely listed as inhibitors; hit rate 4.4% among 360,000; AID 504333; further: potency means the concentration at half of the fitted maximal effect; on the % scale 0 is the no-effect control and ±100 the full control effect; nearly all actives have a fitted effect of over 60% in size
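In this displacement format the biotinylated H3(5-23) peptide acetylated at Lys14 serves as ligand at 50 nM, with BAZ2B at 50 nM in PBS pH 7.4 containing 0.01% Tween-20. Donor and acceptor beads are 10 ug/mL final.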
PI5P4K alpha inh – blocks human PI5P4K alpha kinase activity | P48426 | PI5P4Kalpha enzyme, ADP-Glo luminescence, 60 min; hits give low values | max response, % | hit rate 1.2% among 330,000 | AID 652105; active means max response of -50% or lower; inconclusive means between -30% and -50%; inactive means -30% or higher; further: value at the top dose of about 77 µM; on the % scale 0 is the no-effect control and ±100 the full control effect
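ADP-Glo luminescence end-point after a 60 min room-temperature kinase reaction. PI5P4Kalpha and substrate in HEPES pH 7.4 buffer with EGTA, 0.1% CHAPS and 5% DMSO; ATP at 5 microM final.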
HP1b binding inh – blocks HP1-beta chromodomain binding to methylated histone tails | Potency, µM (top dose mostly 114 µM), inactives show at the highest dose activity change, negative = inhibition, usual class: inhibitors | hit rate 0.56% among 390,000 | AlphaScreen HP1-beta / biotin-H3K9me3 peptide binding; further: potency means the concentration at half of the fitted maximal effect; nearly all actives have a fitted effect of over 70% in size
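AlphaScreen: HP1-beta (50 nM) preformed 30 min with biotin-H3(1-18)K9me3 peptide (50 nM) in PBS pH 7.4, 0.01% Tween-20. Compound added for 30 min at RT, then streptavidin donor/nickel chelate acceptor beads (10 ug/mL) for 30 min.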
G9a inh – inhibitors of human histone lysine methyltransferase G9a. hit rate 8.8% among 350,000. Potency, µM (top dose mostly 102 µM), inactives show at the top dose activity, negative = inhibition, hits mostly inhibitors. G9a H3K9 monomethylation, AlphaScreen, 2 h; further: potency means the concentration at half of the fitted maximal effect; on the % scale 0 is the no-effect control and ±100 the full control effect; nearly all actives have a fitted effect of over 75% in size
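Chemiluminescent proximity detection of H3K9 monomethylation, read after 10 min bead incubation in the dark. Reaction: 20 nM G9a, 500 nM biotin-H3K9 peptide, 20 uM SAM cofactor, 2 h, room temperature, following 15 min enzyme-compound preincubation.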
JMJD2A Tudor – JMJD2A Tudor domain (human) inhibition | AID 504339 | Potency, µM (series often up to 114 µM), for the others: at the highest dose activity change, negative = inhibition, usual class: inhibitors | AlphaScreen JMJD2A-Tudor / H3K4me3 peptide binding | hit rate 4.4% among 390,000; further: potency means the concentration at half of the fitted maximal effect; on the % scale 0 is the no-effect control and ±100 the full control effect; nearly all actives have a fitted effect of over 50% in size
Target sequence (O75164 whole entry, looked up, the tested form may be a part): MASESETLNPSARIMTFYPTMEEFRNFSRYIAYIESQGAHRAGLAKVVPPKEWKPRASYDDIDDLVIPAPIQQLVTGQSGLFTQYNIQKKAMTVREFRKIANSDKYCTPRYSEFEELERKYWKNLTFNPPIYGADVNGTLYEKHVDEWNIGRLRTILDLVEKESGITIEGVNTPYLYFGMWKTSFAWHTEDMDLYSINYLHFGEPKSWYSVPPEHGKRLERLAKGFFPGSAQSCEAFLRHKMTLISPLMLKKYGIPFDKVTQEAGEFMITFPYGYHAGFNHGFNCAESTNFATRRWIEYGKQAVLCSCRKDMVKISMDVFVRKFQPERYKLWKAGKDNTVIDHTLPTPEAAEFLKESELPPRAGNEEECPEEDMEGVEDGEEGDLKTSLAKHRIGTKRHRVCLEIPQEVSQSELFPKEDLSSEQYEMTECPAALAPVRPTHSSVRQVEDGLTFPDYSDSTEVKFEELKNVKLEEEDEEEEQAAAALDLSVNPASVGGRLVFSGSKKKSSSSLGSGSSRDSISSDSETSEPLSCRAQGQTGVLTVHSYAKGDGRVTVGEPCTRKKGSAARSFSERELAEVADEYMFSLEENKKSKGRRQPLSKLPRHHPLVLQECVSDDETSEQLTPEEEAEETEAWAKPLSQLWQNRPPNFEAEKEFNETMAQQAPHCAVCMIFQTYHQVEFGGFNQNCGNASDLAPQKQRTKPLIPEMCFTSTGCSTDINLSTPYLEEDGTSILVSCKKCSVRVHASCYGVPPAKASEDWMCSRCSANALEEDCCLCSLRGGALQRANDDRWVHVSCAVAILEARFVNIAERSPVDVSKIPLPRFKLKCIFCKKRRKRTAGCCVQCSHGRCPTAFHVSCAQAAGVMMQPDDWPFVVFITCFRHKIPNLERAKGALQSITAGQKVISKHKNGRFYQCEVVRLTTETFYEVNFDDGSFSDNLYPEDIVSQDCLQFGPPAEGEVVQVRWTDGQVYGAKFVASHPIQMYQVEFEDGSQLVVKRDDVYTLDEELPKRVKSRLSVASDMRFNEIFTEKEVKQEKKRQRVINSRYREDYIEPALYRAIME
PLK1 PBD inh – inhibitors of human PLK1 polo-box domain binding; Plk1 PBD binding of FITC phosphopeptide, fluorescence polarization; AID 720504; P53350; hit rate 2.8% among 360,000; Potency, µM, for the others: max response, negative = inhibition, usual class: inhibitors; further: potency means the concentration at half of the fitted maximal effect; series mostly up to about 57 µM; on the % scale 0 is the no-effect control and ±100 the full control effect; nearly all actives have a fitted effect of over 65% in size
* marks the source's active call; other numbers are inactive results; ? = inconclusive; / = no result given; [ ] = another dose, or the depositor's remark. Most compounds without a hit are left out; they make up all but 12% or so of the library. Unless noted, the call rests on the fitted dose curve; in most records, active means well fitted curve in the direction sought with a large enough effect; inconclusive means small, poorly fitted or top-dose-only effect, or another doubt; inactive means no such curve, though single readings can be large; an effect the other way counts as inactive or inconclusive.

SMILES | BAZ2B block | PI5P4K alpha inh | HP1b binding inh | G9a inh | JMJD2A Tudor | PLK1 PBD inh
COc1ccc(NCc2cc3ccc(OC)cc3n(CC(=O)Nc3ccc(C)c(C)c3)c2=O)cc1 | -18.0% | / | 0.2% | -6.0%[59 µM] | -34.8% | /
CC1(CCl)N([O-])C2=C(CCCC2)[N+]1=O (stereo not drawn) | 44.7µM* | -2.4 | 30.8% | 31.6µM* | -4.2% | -15.8%
O=C1/C(=C\c2cccs2)Sc2ccc3ccccc3c21 | ? | -2.5 | ? | 7.94µM* | ? | -7.4%
Fc1ccccc1-n1c(-c2ccc3ccccc3n2)n[nH]c1=S | ? | -10.1 | 28.9% | -137.8%[59 µM] | -32.4% | -27.3%
CCC(=O)N1CCC1(C)C(=O)NCc1ccc(SC)cc1 (stereo not drawn) | / | -7.2 | / | / | / | 2.2%
COc1ccc(CCNC(=O)CCCCn2c(=O)c3ccccc3n(CC(=O)Nc3ccc(C)cc3C)c2=O)cc1OC | -1.3% | / | 31.3% | 8.2%[59 µM] | -19.8% | /
CC(=O)Oc1ccccc1Cn1c(C)c(C(=O)NCc2cccc([N+](=O)[O-])c2)sc1=O | / | -0.4 | / | / | / | -9.0%
CCOCCCNC(=O)c1ccc2c(c1)NC(=O)C(CS(=O)(=O)Cc1ccc(F)cc1Cl)N2 (stereo not drawn) | ? | / | 33.2% | ? | -12.8% | /
Cc1c(NC(=S)N/N=C/c2cc([N+](=O)[O-])ccc2O)c(=O)n(-c2ccccc2)n1C | 5.62µM* | -60.6* | 26.1% | 56.2µM* | 28.2µM* | -11.9%
Cc1cc(N2CCC(C)CC2)nc2cccc(O)c12 | -28.8% | 6.2 | -2.6% | 50.1µM* | ? | -6.2%
CN(CC(=O)Nc1ccccc1C(F)(F)F)C(=O)C1CCN(S(=O)(=O)c2ccc3c(c2)OCCO3)CC1 | -3.5% | 8.9 | 44.3% | ? | -11.0% | -1.2%
COc1ccc([N+](=O)[O-])cc1N1C(=O)c2cccc3cccc(c23)C1=O | -23.1% | -9.5 | 16.8% | ? | -4.1% | 4.7%
O=[N+]([O-])c1ccc(Cl)c(CN2CCN(c3ncccn3)CC2)c1 | ? | 3.3 | -1.0% | 70.8µM* | ? | -2.3%
Cc1cccc(NCc2nc3ccccc3n2Cc2ccccc2)c1 | ? | -4.8 | -0.2% | ? | ? | -6.8%
CCn1c(NC(=S)Nc2ccccc2)nc2ccccc21 | 5.62µM* | -8.6 | -13.6% | -8.9%[59 µM] | ? | -8.0%
COc1ccc(NCc2nnc3n2CCCCC3)c(OC)c1 | -6.7% | / | 11.5%[57 µM] | 1.0%[59 µM] | -15.6% | /
COC(=O)c1c(NS(=O)(=O)c2ccc3ccccc3c2)sc2c1CCCC2 | ? | / | 4.9% | ? | -30.2% | 23.8µM*
C=CCNc1nc(-c2ccccn2)nnc1-c1ccccc1 | 0.891µM* | -6.5 | 46.2% | 46.5% | 35.5µM* | -3.1%
CCOC(=O)C(CC)Sc1nc2c(c(=O)[nH]c(=O)n2C)n1C/C=C(/C)Cl (stereo not drawn) | -3.2% | -53.3* | -10.7% | ? | 17.8µM* | 2.67µM*
CCOC(=O)CCP(=O)(O)C(O)c1ccccc1 (stereo not drawn) | 1.0% | -9.9 | 8.3% | 18.0%[59 µM] | 50.1µM* | 23.8µM*
COC(=O)N1CCC2(CC1)CCN(c1ccncc1)CC2 | / | / | / | -1.0%[12.7 µM] | / | /
Cn1cccc1/C=N/NC(=O)c1ccccn1 | 35.5µM* | -12.4 | -7.7% | 3.16µM* | ? | 23.8µM*
Cc1ccc(NC(=O)C2CCCN(S(=O)(=O)c3cnc[nH]3)C2)cc1C (stereo not drawn) | 8.1% | -0.9 | 22.3% | -7.9%[59 µM] | -31.7% | ?
CCOC(=O)c1c(C)sc(-c2c(-c3ccc4c(c3)OCCO4)[nH]c3c2c(=O)[nH]c(=O)n3C)c1O | -34.5% | / | 20.8% | -24.6%[59 µM] | -12.3% | /
CN(C)CC1CCC/C(=C/c2ccc(Cl)cc2)C1=O (stereo not drawn) | / | 17.6 | 33.1% | / | -19.4% | 5.97µM*
SMILES | BAZ2B block | PI5P4K alpha inh | HP1b binding inh | G9a inh | JMJD2A Tudor | PLK1 PBD inh
O=c1cnc2cnc(N3CCOCC3)nc2n1CCc1ccccc1 | / | / | / | 12.1%[0.501 µM] | / | /
CCOc1ccccc1C(=O)N1CC(=O)Nc2ccc(C)cc2C1c1ccccc1 (stereo not drawn) | -9.6% | / | 29.1% | -0.5%[59 µM] | -13.3% | /
CCOc1ccc(/C(O)=C2/C(=O)C(=O)N(CCCN3CCOCC3)C2c2ccc(F)cc2)cc1C (stereo not drawn) | 1.8% | 1.7 | 26.9% | ? | -13.7% | -17.0%
Cc1cc(C)c2c(N)c(C(=O)NNC(=O)c3ccccc3)sc2n1 | -25.5% | 1.0 | 42.2% | 44.7µM* | -11.2% | -22.8%
CCCCN(C(=O)C1CCCO1)c1c(N)n(CC(C)C)c(=O)[nH]c1=O (stereo not drawn) | 5.9% | 7.8 | 7.3% | ? | -13.1% | -1.6%
NC(=O)c1ccccc1OCC(=O)N1CCC(Cc2ccccc2)CC1 | -4.2% | 0.2 | 41.0% | 0.5%[12.7 µM] | -9.1% | 0.2%
CCc1ccccc1OCC(=O)NCC1COc2ccccc2O1 (stereo not drawn) | / | 2.9 | 13.7%[57 µM] | / | 7.6% | -11.5%
O=C(N/N=C/c1ccccc1O)c1cc(=O)[nH]c2ccccc12 | 50.1µM* | / | / | 1.2%[59 µM] | / | /
COc1ccc(C(=O)OCC(=O)N2CCCCCC2)cc1S(=O)(=O)N1CCOCC1 | 7.7% | 2.0 | 30.0% | -9.5%[59 µM] | -12.8% | -2.9%
COc1ccc(Nc2oc(COc3ccccc3F)nc2C#N)cc1 | ? | 0.3 | -4.9% | 35.5µM* | ? | ?
CCN(CCCNC(=O)CNC(=O)c1nn(-c2ccc(OC)cc2)c(=O)c2ccccc12)c1cccc(C)c1 | -38.7% | -2.1 | -19.8% | 31.6µM* | ? | -5.0%
COc1ccc(CNC(=S)Nc2ccc(F)c(Cl)c2)cc1 | ? | 2.5 | 36.1% | -5.1% | 12.8% | -11.5%
Cc1ccccc1Nc1c(-c2ccccn2)nc2c(C)cccn12 | 14.1µM* | -0.2 | ? | 44.7µM* | 39.8µM* | -3.2%
COc1cccc(C2CC(=O)Nc3c2c(=O)[nH]c2ncnn32)c1OC (stereo not drawn) | -1.8% | / | 14.8% | ? | -9.0% | /
Cc1cccc(NC(=O)/C(C#N)=C/c2ccc(F)cc2)n1 | -12.6% | 4.5 | 24.2% | 17.1% | -8.1% | -10.9%
Cc1ccc2c(C)c(C(=O)Nc3ccc(S(=O)(=O)Nc4onc(C)c4C)cc3)oc2c1 | ? | 0.1 | -11.7% | 70.8µM* | -32.4% | -15.9%
O=C(O)CC(c1cccc(Cl)c1)n1cccc1 (stereo not drawn) | -4.7% | 1.7 | 0.7% | -17.4% | 89.1µM* | -11.4%
Cc1cc(NC(=O)CSc2ccc(Cl)cc2)no1 | 8.2% | / | 45.9% | -3.3%[12.7 µM] | 18.6% | 5.32µM*
COc1cc(/C=N\Nc2nc3ccccc3o2)cc(OC)c1OC | 4.4% | / | 31.9% | 7.2%[59 µM] | -11.3% | -4.3%
